Here are results for 20 compounds from PubChem BioAssay.

The nature of assay [1]: antimalarial activity against Dd2 strain (AID 2302;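 active means growth inhibition above 50% at the single 2 µM test dose, taken to imply half-maximal potency below 2 µM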;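 further: 0% = DMSO untreated growth and 100% = chloroquine plus artemisinin killed control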). Conditions: P. falciparum Dd2 in RBCs, LDH growth readout, 72 h; at 2 µM; active compounds read high.
Assay [2] is described as follows: HepG2 cytotoxicity, primary screen, cytotoxicity control for P. falciparum antimalarial project, cell-based, ATP luminescence (AID 2303;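 active means inhibition above 50%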;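 further: 0% = DMSO wells and 100% = digitonin-killed cells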). Conditions: HepG2 viability, 24-48 h, at 10 µM, active compounds read high.
Assay [3] has as its target L-lactate dehydrogenase (Plasmodium falciparum (isolate CDC / Honduras)) (UniProt Q27743). In words: PfLDH activity inhibition – cell lysate, 3D7 strain, counter-screen for P. falciparum growth inhibition project (AID 2304).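 Further: 0% = vehicle and 100% = reference inhibitor.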 Particulars: P. falciparum 3D7 crude extract, LDH APAD/NBT absorbance; at 2 µM; active compounds read high. (In general: A counterscreen serves to expose hits that act by an unwanted route or on another target.)

Assay [4] can be described thus: inhibition of 3D7 malaria parasite growth – strain 3D7 (AID 2306).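 Further: 0% = DMSO wells and 100% = chloroquine plus artemisinin control wells.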 Conditions: P. falciparum 3D7 erythrocytic growth, LDH absorbance, 72 h; at 2 µM; active compounds read high.
Assay [5] has as its target Calcium-dependent protein kinase 1 (Plasmodium falciparum (isolate 3D7)) (UniProt P62344). In words: PfCDPK1 kinase inhibitors, biochemical, TCAMS library (AID 1159585; cut-off not given, nearly all actives have IC50 up to about 0.98 µM;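 further: inhibitors leave more ATP so luminescence rises with inhibition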). Conditions: recombinant PfCDPK1, Kinase-Glo ATP depletion luminescence. A general note: In Kinase-Glo more light means more ATP remaining.
Assay [6] deals with Plasmodium falciparum protein kinase 6 (PK6, PF3D7_1337100) (UniProt Q8IDW1). Description: PfPK6 kinase inhibitors, biochemical, TCAMS library (AID 1159586). Particulars: recombinant PfPK6, Kinase-Glo ATP depletion luminescence.
Sequence of Plasmodium falciparum protein kinase 6 (PK6, PF3D7_1337100) (Q8IDW1 1-305): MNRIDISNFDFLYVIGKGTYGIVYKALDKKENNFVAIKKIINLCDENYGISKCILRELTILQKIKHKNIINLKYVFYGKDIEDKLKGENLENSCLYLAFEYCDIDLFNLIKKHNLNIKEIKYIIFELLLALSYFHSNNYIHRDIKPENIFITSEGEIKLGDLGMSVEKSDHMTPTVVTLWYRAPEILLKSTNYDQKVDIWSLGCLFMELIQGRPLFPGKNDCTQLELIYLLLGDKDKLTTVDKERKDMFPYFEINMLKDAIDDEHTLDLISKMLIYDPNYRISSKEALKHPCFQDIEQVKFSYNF
The target of assay [7] is Protein kinase 7 (PK7), Plasmodium falciparum 3D7 (PF3D7_0213400) (UniProt Q7YTF7). Description: inhibition of Plasmodium PK7 catalytic activity – biochemical, TCAMS antimalarial set, Kinase-Glo luminescence (AID 1159587). Particulars: recombinant PfPK7, Kinase-Glo ATP depletion luminescence.
Sequence of Protein kinase 7 (PK7), Plasmodium falciparum 3D7 (PF3D7_0213400) (Q7YTF7 1-343): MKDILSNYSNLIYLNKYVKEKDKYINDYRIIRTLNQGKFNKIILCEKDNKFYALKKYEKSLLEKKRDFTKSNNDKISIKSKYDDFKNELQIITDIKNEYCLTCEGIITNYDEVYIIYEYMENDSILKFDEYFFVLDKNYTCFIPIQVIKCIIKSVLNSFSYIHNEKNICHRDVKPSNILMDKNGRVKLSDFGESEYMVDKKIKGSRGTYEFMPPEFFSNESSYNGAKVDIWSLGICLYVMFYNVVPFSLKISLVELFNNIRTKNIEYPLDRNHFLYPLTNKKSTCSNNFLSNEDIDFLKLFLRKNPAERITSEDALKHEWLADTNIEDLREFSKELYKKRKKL
The target of assay [8] is Calcium-dependent protein kinase 4 (Plasmodium falciparum (isolate 3D7)) (UniProt Q8IBS5). In words: PfCDPK4 kinase inhibitors, biochemical, TCAMS library (AID 1159588; cut-off not given, nearly all actives have IC50 up to about 0.91 µM). Conditions: recombinant PfCDPK4, Kinase-Glo ATP depletion luminescence.
Sequence of Calcium-dependent protein kinase 4 (Plasmodium falciparum (isolate 3D7)) (Q8IBS5 whole entry, looked up): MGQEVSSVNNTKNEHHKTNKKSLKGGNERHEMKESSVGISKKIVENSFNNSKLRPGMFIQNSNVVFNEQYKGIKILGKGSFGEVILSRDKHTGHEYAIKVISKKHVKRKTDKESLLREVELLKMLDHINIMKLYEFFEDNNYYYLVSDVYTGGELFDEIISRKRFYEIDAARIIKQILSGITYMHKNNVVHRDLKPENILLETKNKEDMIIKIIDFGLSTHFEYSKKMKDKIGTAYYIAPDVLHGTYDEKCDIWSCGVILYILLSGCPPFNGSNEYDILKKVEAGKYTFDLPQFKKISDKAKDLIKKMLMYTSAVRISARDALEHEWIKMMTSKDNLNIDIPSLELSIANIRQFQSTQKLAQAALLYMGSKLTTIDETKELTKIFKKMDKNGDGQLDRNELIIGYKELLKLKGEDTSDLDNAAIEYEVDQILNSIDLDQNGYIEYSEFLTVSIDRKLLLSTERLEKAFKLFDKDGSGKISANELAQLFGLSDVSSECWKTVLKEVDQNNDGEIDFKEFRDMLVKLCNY

Unmarked numbers belong to inactive results. For some of these results: Entries with a potency or affinity are not part of this list. The source made the active and inactive calls. Unless noted, how the calls were made is not given here.

Sequence of L-lactate dehydrogenase (Plasmodium falciparum (isolate CDC / Honduras)) (Q27743 whole entry, looked up): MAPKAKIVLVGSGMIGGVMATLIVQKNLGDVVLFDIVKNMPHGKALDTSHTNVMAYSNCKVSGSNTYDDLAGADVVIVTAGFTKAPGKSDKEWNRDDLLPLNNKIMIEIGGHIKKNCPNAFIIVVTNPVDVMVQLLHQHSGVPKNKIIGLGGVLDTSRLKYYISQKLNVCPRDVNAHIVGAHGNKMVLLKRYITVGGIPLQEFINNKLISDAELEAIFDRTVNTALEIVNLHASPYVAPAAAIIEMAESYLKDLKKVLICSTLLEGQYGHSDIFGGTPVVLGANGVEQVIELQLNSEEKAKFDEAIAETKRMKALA
Sequence of Calcium-dependent protein kinase 1 (Plasmodium falciparum (isolate 3D7)) (P62344 whole entry, looked up): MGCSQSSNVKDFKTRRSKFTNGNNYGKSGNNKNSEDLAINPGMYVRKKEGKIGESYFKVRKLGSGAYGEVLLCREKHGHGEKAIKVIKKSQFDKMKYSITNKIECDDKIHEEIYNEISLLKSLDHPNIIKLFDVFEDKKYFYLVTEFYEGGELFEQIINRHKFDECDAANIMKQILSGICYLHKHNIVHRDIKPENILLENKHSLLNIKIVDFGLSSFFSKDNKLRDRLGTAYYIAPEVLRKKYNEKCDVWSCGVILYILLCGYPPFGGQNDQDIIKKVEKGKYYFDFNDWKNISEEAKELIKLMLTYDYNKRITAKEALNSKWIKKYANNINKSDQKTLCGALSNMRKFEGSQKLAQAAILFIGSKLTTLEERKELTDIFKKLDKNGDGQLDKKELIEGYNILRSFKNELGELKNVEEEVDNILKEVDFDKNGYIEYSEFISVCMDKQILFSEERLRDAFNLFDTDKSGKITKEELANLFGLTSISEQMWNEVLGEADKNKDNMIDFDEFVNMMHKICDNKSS

In general, inhibition refers to the relative decrease from the control value, in per cent. Turning to `COc1cc2cc(C(=O)Nc3ccccc3)c(N)nc2cc1OC`, the growth inhibition in assay [1] is -2%; in assay [4] it was 90% (active). Further, the inhibition was 0% in assay [2] and -1% in assay [3]. Also, the result in assay [5], in assay [6], in assay [7] and in assay [8] was inactive.

In the case of `CCN1CCC(N(Cc2ccc(-c3ccc(C(F)(F)F)cc3)cc2)C(=O)Cn2c(CCc3cccc(F)c3F)nc(=O)c3ccccc32)CC1`, the growth inhibition in assay [1] and in assay [4] was 95% (active) in each case. The inhibition in assay [2] was 99% (active); in assay [3], 3%. In addition, the outcome in assay [5], in assay [6], in assay [7] and in assay [8] was inactive.

Consider `CC(=O)Nc1ccc([N+](=O)[O-])c2c(Br)cccc12`, for which the growth inhibition in assay [1] is -1%; in assay [4] it was 100% (active). For the same compound, the results for the inhibition in assay [2] and in assay [3] were -3% and -4%, respectively. For the same compound, the outcome in assay [5], in assay [6], in assay [7] and in assay [8] was inactive.

As to `CC=CC1CCNC(C(O)c2ccnc3ccc(OC)cc23)C1` (stereo not given), the growth inhibition in assay [1] is 1%; in assay [4] it was 91% (active). Further, the figures for the inhibition in assay [2] and in assay [3] were -2% and 3%, respectively. The outcome in assay [5], in assay [6], in assay [7] and in assay [8] was inactive.

Take `O=C(Nc1cccc(-c2ccc(-c3nc4ccc(C(F)(F)F)cc4[nH]3)s2)c1)c1cccnc1`: the figures for the growth inhibition in assay [1] and in assay [4] were 99% (active) and 101% (active), respectively. Besides, the values for the inhibition in assay [2] and in assay [3] were 74% (active) and -3%, respectively. Also, the outcome in assay [5], in assay [6], in assay [7] and in assay [8] was inactive.

In the case of `CN1CCN(c2ccc(Nc3c(C(N)=O)cnc4cc(-c5ccoc5)ccc34)cc2C(F)(F)F)CC1`, the values for the growth inhibition in assay [1] and in assay [4] were 97% (active) and 100% (active), respectively. Moreover, the figures for the inhibition in assay [2] and in assay [3] were 13% and -9%, respectively. The outcome in assay [5], in assay [6], in assay [7] and in assay [8] was inactive.

Regarding `COc1cc(Br)c(NC(=O)Nc2ccc(C(F)(F)F)c(O[C@@H]3CCN(C)C3)c2)cc1OC`, the values for the growth inhibition in assay [1] and in assay [4] were 27% and 97% (active), respectively. For the same compound, the values for the inhibition in assay [2] and in assay [3] were 10% and -1%, respectively. Moreover, the result in assay [5], in assay [6], in assay [7] and in assay [8] was inactive.

With `COc1ccc(-c2cccc(NC(=O)c3cccc(Cl)c3)c2)cc1CN1CCN(C)CC1`, the growth inhibition is 48% in assay [1] and 101% (active) in assay [4]. The inhibition was 27% in assay [2] and 1% in assay [3]. Besides, the result in assay [5], in assay [6], in assay [7] and in assay [8] was inactive.

In the case of `Cc1cccc2[nH]c(-c3ccc(-c4ccc(NC(=O)Nc5ccsc5)cc4)s3)nc12`, the growth inhibition in assay [1] was 88% (active); in assay [4], 100% (active). Besides, the inhibition in assay [2] is 74% (active); in assay [3] it was 2%. Further, the outcome in assay [5], in assay [6], in assay [7] and in assay [8] was inactive.

Regarding `COc1ccc(S(=O)(=O)NCCC2CCN(CCCCCNC(=O)C=Cc3ccc(Cl)c(Cl)c3)CC2)cc1`, the growth inhibition is -2% in assay [1] and 87% (active) in assay [4]. Besides, the inhibition was 36% in assay [2] and 5% in assay [3]. For the same compound, the outcome in assay [5], in assay [6], in assay [7] and in assay [8] was inactive.

In the case of `O=C(Nc1ccc(OC2CCN(Cc3ccsc3)C2)c(Cl)c1)c1ccsc1` (stereo not given), the growth inhibition was 70% (active) in assay [1] and 85% (active) in assay [4]. The inhibition in assay [2] was 4%; in assay [3], 0%. Also, the result in assay [5], in assay [6], in assay [7] and in assay [8] was inactive.

In the case of `O=S(=O)(Nc1cccc(CCN2CCCCC2CCN2CCCC2)c1)c1ccc(-c2ccccc2)cc1` (stereo not given), the growth inhibition in assay [1] is 5%; in assay [4], 99% (active). The values for the inhibition in assay [2] and in assay [3] were 31% and 0%, respectively. Further, the result in assay [5], in assay [6], in assay [7] and in assay [8] was inactive.

With `COc1ccccc1-c1ccc2nnc(SCC(=O)Nc3ccc4c(c3)OCCO4)n2n1`, the growth inhibition in assay [1] was 5%; in assay [4] it was 99% (active). The inhibition in assay [2] is 9%; in assay [3] it was -7%. Also, the result in assay [5], in assay [6], in assay [7] and in assay [8] was inactive.

Take `C=CCn1c(=N)c(C(=O)NC2CCCCC2)cc2c(=O)n3cccc(C)c3nc21`: the growth inhibition is 58% (active) in assay [1] and 92% (active) in assay [4]. The inhibition in assay [2] is 0%; in assay [3] it was 4%. For the same compound, the result in assay [5], in assay [6], in assay [7] and in assay [8] was inactive.

Regarding `OC(CNCc1ccccc1Oc1ccccc1)c1cc(Br)cs1` (stereo not given), the growth inhibition was 79% (active) in assay [1] and 94% (active) in assay [4]. In addition, the inhibition in assay [2] was -13%; in assay [3] it was -4%. In addition, the result in assay [5], in assay [6], in assay [7] and in assay [8] was inactive.

In the case of `CC(C)COc1ccc(Cl)cc1Nc1nc(-c2nc3ccccc3[nH]2)cs1`, the growth inhibition in assay [1] was 29%; in assay [4], 96% (active). Moreover, the inhibition was 2% in assay [2] and 0% in assay [3]. Moreover, the result in assay [5], in assay [6], in assay [7] and in assay [8] was inactive.

With `O=C(O)c1ccc(NC(=O)C2CC(=O)N(Cc3ccc(Cl)cc3)C(=Nc3ccc(Cl)cc3)S2)cc1` (stereo not given), the figures for the growth inhibition in assay [1] and in assay [4] were 95% (active) and 99% (active), respectively. In addition, the values for the inhibition in assay [2] and in assay [3] were -1% and -6%, respectively. In addition, the outcome in assay [5], in assay [6], in assay [7] and in assay [8] was inactive.

For the compound `C=CCOC(=O)N1CCC(CNCc2cccc(-c3ccc(-c4nc5c(C)cccc5[nH]4)s3)c2)C1` (stereo not given), the growth inhibition in assay [1] is 82% (active); in assay [4] it was 101% (active). Moreover, the figures for the inhibition in assay [2] and in assay [3] were 11% and -6%, respectively. Also, the outcome in assay [5], in assay [6], in assay [7] and in assay [8] was inactive.

As to `CC1CCCCC1N(C)C1CCN(CCCNC(=O)C=Cc2ccc(Cl)cc2Cl)CC1` (stereo not given), the growth inhibition in assay [1] was 59% (active); in assay [4], 101% (active). In addition, the inhibition in assay [2] was 53% (active); in assay [3] it was 4%. For the same compound, the outcome in assay [5], in assay [6], in assay [7] and in assay [8] was inactive.

On to `CN(C)CCN(C)Cc1cccc(-c2ccc3c(Nc4cc(O)c(Cl)cc4F)ccnc3c2)c1`, for which the values for the growth inhibition in assay [1] and in assay [4] were 70% (active) and 101% (active), respectively. Moreover, the figures for the inhibition in assay [2] and in assay [3] were 14% and -5%, respectively. Besides, the outcome in assay [5], in assay [6], in assay [7] and in assay [8] was inactive.
